Screening data from PubChem.
This is a sample that favours compounds with a hit; in the whole collection about 2.3% have one here.
C diff HTS = C. difficile growth inhibition; actives 0.25% (n = 86,000); growth activity, negative = inhibition, % at 16 µg/mL (by protocol); AID 1259249; Clostridium difficile clinical isolate growth, OD600, 24 h; stronger effect = lower value;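 active = mean growth activity at or below -80% and every replicate also at or below -80%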;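 note: 0% = DMSO wells and -100% = levofloxacin 16 µg/mL wells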
Pf Dd2 growth = inhibitors of Plasmodium falciparum Dd2 growth. P. falciparum Dd2 growth, SYBR Green, 72 h; stronger effect = lower value. AID 1159554. activity change, % at 10 µM. actives 2.3% (n = 94,000); in the data active = activity change below about -80%
* marks the source's active call; other numbers are inactive results; ? = inconclusive; . = not tested or not shown; ! = not confirmed by another sample.

SMILES	C diff HTS	Pf Dd2 growth
CCC(=O)Nc1ccc2c(c1)OC[C@@H](C)N(C(=O)c1cnccn1)C[C@H](C)[C@H](OC)CN(C)C2=O	-1	12
COc1ccc(C#Cc2cnc3c(c2)C(=O)N([C@@H](C)CO)C[C@H](C)[C@@H](CN(C)C(=O)c2ccccc2F)O3)cc1	13	-72
COc1ccc(S(=O)(=O)N(C)C[C@@H]2Oc3ccc(NC(=O)NC4CCCCC4)cc3C(=O)N([C@H](C)CO)C[C@@H]2C)cc1	4	-27
COc1ccc2c3c(n(C)c2c1)[C@@H](CO)N(Cc1ccccc1OC)CC31CCN(C(=O)C2CC2)CC1	6	-83*
C[C@@H]1CN([C@H](C)CO)C(=O)c2c(c3ccccc3n2C)-c2ccccc2CO[C@@H]1CN(C)Cc1ccc(C(F)(F)F)cc1	15	-62
CO[C@@H]1CN(C)C(=O)c2cc(NC(=O)C3CC3)ccc2OC[C@H](C)N(Cc2cc(F)ccc2F)C[C@H]1C	.	-71
CNC[C@@H]1OCCCC[C@@H](C)Oc2ccc(NC(=O)Nc3c(C)noc3C)cc2C(=O)N([C@@H](C)CO)C[C@H]1C	-2	24
COc1ccc(S(=O)(=O)Nc2ccc3c(c2)CC(=O)N([C@H](C)CO)C[C@@H](C)[C@@H](CN(C)Cc2ccc(C(=O)Nc4ccccc4N)cc2)O3)cc1	0	-85*
COCC(=O)NC[C@@H]1N[C@@H](CO)[C@H]1c1ccc(C2=CCCC2)cc1	7	22
C[C@@H]1CN([C@H](C)CO)C(=O)Cc2cc(NS(=O)(=O)c3cccs3)ccc2O[C@H]1CN(C)Cc1ccc(C(=O)Nc2ccccc2N)cc1	-4	7
C[C@@H]1CCCCO[C@H](CN(C)S(=O)(=O)c2ccc(F)cc2)[C@@H](C)CN([C@@H](C)CO)C(=O)c2cc(NS(=O)(=O)c3cn(C)cn3)ccc2O1	2	-33
C[C@@H]1CCCCO[C@@H](CN(C)C(=O)NC2CCCCC2)[C@@H](C)CN([C@H](C)CO)C(=O)c2cc(NC(=O)c3ccncc3)ccc2O1	5	8
Cc1ccc(S(=O)(=O)Nc2ccc3c(c2)C(=O)N([C@@H](C)CO)C[C@H](C)[C@H](CN(C)C(=O)Nc2ccccc2)O3)cc1	-2	14
O=C(Nc1cccc(F)c1)N1CC(=O)N2[C@H](CO)[C@@H](c3ccc(-c4cccc(F)c4)cc3)[C@H]2C1	-4	2
O=C(C[C@H]1CC[C@@H]2NC[C@H](O)COC[C@H]2O1)NCc1ccc(Oc2ccccc2)cc1	-2	12
C[C@H](CO)N1C[C@H](C)[C@H](CN(C)S(=O)(=O)c2ccc(Cl)cc2)OCCCC[C@H](C)Oc2ccc(NC(=O)Cc3ccccc3)cc2C1=O	3	-72
O=C(c1ccccc1)N1CC[C@@H]2[C@@H](CO)Nc3ccc(-c4ccc(F)cc4)cc3[C@@H]21	-2	?
C[C@@H]1CN([C@@H](C)CO)C(=O)c2cc(NC(=O)Nc3ccc4c(c3)OCO4)ccc2O[C@@H](C)CCCCO[C@@H]1CN(C)S(=O)(=O)c1ccc(F)cc1	1	-74
C[C@H]1CN([C@@H](C)CO)C(=O)c2cccc(NC(=O)CCCCCC(=O)Nc3ccccc3N)c2O[C@H]1CN(C)C(=O)Nc1ccc(C(F)(F)F)cc1	12	-92*
C[C@@H]1CN([C@@H](C)CO)C(=O)c2cccc(NC(=O)CCCCCC(=O)Nc3ccccc3N)c2O[C@H]1CN(C)C(=O)Nc1ccc(C(F)(F)F)cc1	0	-84*
COc1ccc(S(=O)(=O)N(C)C[C@H]2OCCCC[C@@H](C)Oc3ccc(NC(=O)Cc4ccccc4)cc3C(=O)N([C@@H](C)CO)C[C@H]2C)cc1	7	-71
C[C@@H]1CCCCO[C@H](CN(C)C(=O)Nc2ccc(C(F)(F)F)cc2)[C@H](C)CN([C@H](C)CO)C(=O)c2cc(NS(=O)(=O)c3cccs3)ccc2O1	12	-84*
C[C@@H]1CN([C@H](C)CO)C(=O)c2cc(NS(C)(=O)=O)ccc2O[C@@H](C)CCCCO[C@H]1CN(C)Cc1ccccc1	0	21
C[C@@H]1CN([C@H](C)CO)C(=O)c2cc(C#CCc3ccccc3)cnc2O[C@H]1CN(C)CC1CCOCC1	-4	-63
CC(C)NC(=O)Nc1ccc2c(c1)C(=O)N([C@H](C)CO)C[C@H](C)[C@H](CN(C)Cc1ccncc1)O2	2	5
SMILES	C diff HTS	Pf Dd2 growth
Cc1ccc(S(=O)(=O)N(C)C[C@H]2OCCCC[C@@H](C)Oc3ccc(NC(=O)c4ccccc4)cc3C(=O)N([C@@H](C)CO)C[C@H]2C)cc1	.	-65
C[C@@H]1CN([C@H](C)CO)C(=O)c2cc(NC(=O)c3ccccc3)ccc2O[C@@H](C)CCCCO[C@@H]1CN(C)C(=O)C1CCCCC1	6	-84*
CC(C)CC#Cc1cnc2c(c1)C(=O)N([C@H](C)CO)C[C@@H](C)[C@H](CN(C)C(=O)Nc1cc(F)ccc1F)O2	-7	-83*
COc1ccc2c3c(n(C)c2c1)[C@H](CO)N(Cc1ccccc1OC)CC31CCN(C)CC1	2	-42
COC(=O)C[C@@H]1C[C@@H]2c3cc(N)ccc3O[C@@H]2[C@@H](CO)O1	2	-17
C[C@@H]1CN([C@@H](C)CO)C(=O)c2ccccc2-c2ccccc2CO[C@H]1CN(C)C(=O)Nc1cccc(Cl)c1Cl	-10	-95*
C[C@@H]1CN([C@H](C)CO)C(=O)c2cc(NC(=O)c3ccccc3)ccc2O[C@@H](C)CCCCO[C@@H]1CN(C)S(=O)(=O)c1ccc(F)cc1	5	-85*
O=C(C[C@@H]1C[C@H]2c3cc(NC(=O)Nc4ccccc4)ccc3O[C@H]2[C@@H](CO)O1)NCc1cccc(F)c1	-1	6
COc1ccc(S(=O)(=O)Nc2ccc3c(c2)CC(=O)N([C@H](C)CO)C[C@@H](C)[C@H](CN(C)Cc2ccc(-c4ccccc4)cc2)O3)cc1	26	17
C[C@@H]1CCCCO[C@@H](CN(C)Cc2ccncc2)[C@@H](C)CN([C@H](C)CO)C(=O)c2cc(NC(=O)CCCCCC(=O)Nc3ccccc3N)ccc2O1	-3	-37
C[C@H]1CN([C@@H](C)CO)C(=O)c2c(c3ccccc3n2C)-c2ccccc2CO[C@@H]1CN(C)S(=O)(=O)c1cccc(C#N)c1	1	-30
CC(C)NC(=O)Nc1ccc2c(c1)C(=O)N([C@H](C)CO)C[C@H](C)[C@H](CN(C)C(=O)Nc1cccc3ccccc13)O2	3	1
Cc1ccccc1-c1ccc([C@@H]2[C@H](CO)N3CCCCN(C(=O)Nc4cccc(F)c4)C[C@@H]23)cc1	-96*	-36
O=C(C[C@H]1CC[C@@H]2[C@H](COC[C@H](O)CN2C(=O)Nc2ccc(C(F)(F)F)cc2)O1)NC1Cc2ccccc2C1	-100*!	-14
CO[C@H]1CN(C)C(=O)c2ccc(NC(=O)c3ccc4c(c3)OCO4)cc2OC[C@@H](C)N(CC2CC2)C[C@H]1C	.	-2
CCC(=O)N1CC2(CCN(Cc3ccc(Cl)cc3)CC2)c2c(n(C)c3cc(OC)ccc23)[C@H]1CO	-2	-83*
O=C(Cc1ccccc1)N1C[C@@H]2[C@H](c3ccccc31)[C@@H](CO)N2S(=O)(=O)c1ccccc1	4	19
CN1c2ccc(Br)cc2[C@H]2[C@H](CCN2C(=O)Nc2ccc(F)cc2)[C@@H]1CO	-94*	12
